Test results reported in PubChem BioAssay (EPA / NIEHS).
Activity calls are given as the source filed them. How the source made its calls: active means hit-call score of the fitted dose curve at least 0.9, where 1 is the maximum; inactive means score below 0.9.

Columns and labels:
[1] = BSK_3C_SRB: Viability Assessment in the BioMAP Diversity Plus: 3C Assay (AID 2283023); details: primary human endothelial cells (HUVEC);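 further: fitted both ways against DMSO so a hit may be signal rise or drop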
In short: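 Absorbance at 560 nm of sulforhodamine B-stained (0.1%) total protein served as a cytotoxicity readout in human umbilical vein endothelial cells, 24 h after chemical treatment. Signal was fitted bidirectionally relative to DMSO.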

[2] = read-out: Matrix Metallopeptidase 1 (MMP1), MMP1 (gene 4312); assay: BSK_BE3C_MMP1: BioMAP Diversity Plus: BE3C Assay for Matrix Metallopeptidase 1 (MMP1) Biomarker Activity (AID 2283024); details: primary human bronchial epithelial cells; actives raise or lower the signal
In short: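 In this multiplexed primary-cell system, human bronchial epithelium received chemicals for 24 h before an ELISA for MMP1. Values reflect bidirectional fits normalised to the DMSO baseline.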

[3] = read-out: Pselectin, SELP (gene 6403); assay: BSK_4H_Pselectin: BioMAP Diversity Plus: 4H Assay for Pselectin Biomarker Activity (AID 2283026); details: primary human endothelial cells (HUVEC); actives raise or lower the signal
In short: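 Bidirectional fits against DMSO gave the endpoint. Cells: primary human umbilical vein endothelium, chemical-treated for 24 h before ELISA detection of P-selectin.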

[4] = BSK_4H_SRB: Viability Assessment in the BioMAP Diversity Plus: 4H Assay (AID 2283027); details: primary human endothelial cells (HUVEC);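 further: cells exposed to compound for 24 h before staining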
In short: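 Cytotoxicity read-out in primary human endothelial cells: after 24 h compound exposure, cells were TCA-fixed (10%), stained with 0.1% SRB and absorbance taken at 560 nm. Values fitted in both directions relative to DMSO.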

[5] = BSK_BE3C_SRB: Viability Assessment in the BioMAP Diversity Plus: BE3C Assay (AID 2283028); details: primary human bronchial epithelial cells
In short: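 Cells (human bronchial epithelial, primary) are treated with chemicals, and after 24 h the parallel cultures are fixed in 10% TCA. These are then stained with 0.1% SRB and read at 560 nm. Gain or loss of signal is fitted relative to DMSO.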

[6] = read-out: Thrombomodulin, THBD (gene 7056); assay: BSK_3C_Thrombomodulin: BioMAP Diversity Plus: 3C Assay for Thrombomodulin Biomarker Activity (AID 2283029); details: primary human endothelial cells (HUVEC); actives raise or lower the signal
In short: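 In a multiplexed primary-cell system, human umbilical vein endothelium received chemical and was assayed 24 h later for thrombomodulin by ELISA. Parallel cultures were SRB-stained (0.1% SRB after 10% TCA fixation, read at 560 nm) to flag cytotoxicity.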

[7] = read-out: Urokinase-type plasminogen activator receptor (uPAR), PLAUR (gene 5329); assay: BSK_4H_uPAR: BioMAP Diversity Plus: 4H Assay for Urokinase-type plasminogen activator receptor (uPAR) Biomarker Activity (AID 2283030); details: primary human endothelial cells (HUVEC); actives raise or lower the signal
In short: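 Cell-surface uPAR ELISA signal, measured 24 h after dosing human umbilical vein endothelial cells, was analyzed with bidirectional fitting relative to DMSO. Parallel SRB staining of total protein tracked overt cytotoxicity.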

[8] = read-out: Vascular endothelial growth factor receptor 2 (Homo sapiens) (UniProt P35968); assay: BSK_4H_VEGFRII: BioMAP Diversity Plus: 4H Assay for Vascular endothelial growth factor receptor 2 (VEGFR2) Biomarker Activity (AID 2283031); details: primary human endothelial cells (HUVEC); actives raise or lower the signal
In short: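 ELISA read-out of VEGFRII in primary human umbilical vein endothelium, taken 24 h after chemical treatment. Responses are expressed relative to DMSO, with bidirectional fitting.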

[9] = read-out: Human Leukocyte Antigen - DR isotype (HLADR), HLA-DRA (gene 3122); assay: BSK_BE3C_HLADR: BioMAP Diversity Plus: BE3C Assay for Human Leukocyte Antigen - DR isotype (HLADR) Biomarker Activity (AID 2283032); details: primary human bronchial epithelial cells; actives raise or lower the signal
In short: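 BioMAP BE3C format: human bronchial epithelium, 24 h compound treatment, ELISA detection of HLA-DR, with bidirectional analysis relative to DMSO.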

[10] = read-out: Vascular cell adhesion molecule 1 (VCAM1), VCAM1 (gene 7412); assay: BSK_4H_VCAM1: BioMAP Diversity Plus: 4H Assay for Vascular cell adhesion molecule 1 (VCAM1) Biomarker Activity (AID 2283033); details: primary human endothelial cells (HUVEC); actives raise or lower the signal;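 further: cell-surface VCAM-1 protein measured by ELISA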
In short: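 In this human endothelial (HUVEC) system, biomarker ELISA was run 24 h after compound addition, and total protein in parallel wells was assessed by SRB at 560 nm; DMSO served as negative control.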

[11] = read-out: Interferon-gamma inducible Protein 10 (IP10), CXCL10 (gene 3627); assay: BSK_BE3C_IP10: BioMAP Diversity Plus: BE3C Assay for Interferon-gamma inducible Protein 10 (IP10) Biomarker Activity (AID 2283034); details: primary human bronchial epithelial cells; actives raise or lower the signal
In short: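 BE3C cells (human bronchial epithelial, primary); 24 h exposure; ELISA for IP-10; DMSO-referenced bidirectional fit.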

[12] = read-out: Monokine induced gamma interferon (MIG), CXCL9 (gene 4283); assay: BSK_BE3C_MIG: BioMAP Diversity Plus: BE3C Assay for Monokine induced gamma interferon (MIG) Biomarker Activity (AID 2283035); details: primary human bronchial epithelial cells; actives raise or lower the signal;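 further: MIG protein measured by ELISA in BE3C cultures after 24 h of dosing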
In short: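 ELISA quantified MIG after 24 h exposure of primary bronchial epithelial cultures, analysed in both directions relative to DMSO. Cytotoxicity tracked in parallel cultures by sulforhodamine B staining.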

[13] = read-out: Plasminogen activator inhibitor-1 (PAI1), SERPINE1 (gene 5054); assay: BSK_BE3C_PAI1: BioMAP Diversity Plus: BE3C Assay for Plasminogen activator inhibitor-1 (PAI1) Biomarker Activity (AID 2283037); details: primary human bronchial epithelial cells; actives raise or lower the signal
In short: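 In this multiplexed primary-cell system, bronchial epithelial cells receive test chemical and are sampled at 24 h. PAI-1 is read by ELISA, with DMSO serving as negative control for bidirectional fitting.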

[14] = read-out: urokinase plasminogen activator (uPA), PLAU (gene 5328); assay: BSK_BE3C_uPA: BioMAP Diversity Plus: BE3C Assay for urokinase plasminogen activator (uPA) Biomarker Activity (AID 2283038); details: primary human bronchial epithelial cells; actives raise or lower the signal;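 further: uPA protein level quantified by ELISA in cell cultures; uPA read one day after compound addition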
In short: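 Bronchial epithelial cells (human, primary); chemical 24 h; uPA by ELISA; bidirectional fit vs DMSO. SRB (0.1%, after 10% TCA fixation, 560 nm) in parallel cultures for cytotoxicity.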

[15] = read-out: Urokinase-type plasminogen activator receptor (uPAR), PLAUR (gene 5329); assay: BSK_BE3C_uPAR: BioMAP Diversity Plus: BE3C Assay for Urokinase-type plasminogen activator receptor (uPAR) Biomarker Activity (AID 2283039); details: primary human bronchial epithelial cells; actives raise or lower the signal;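 further: cells exposed to compound for one day before measurement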
In short: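 Chemically treated human bronchial epithelial cells (lung primary) are assayed for uPAR by ELISA after 24 h, with data fitted in both directions using DMSO as negative control.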

[16] = read-out: Interleukin-6 (IL6), IL6 (gene 3569); assay: BSK_CASM3C_IL6: BioMAP Diversity Plus: CASM3C Assay for Interleukin-6 (IL6) Biomarker Activity for (AID 2283040); details: primary human coronary artery smooth muscle cells; actives raise or lower the signal
[17] = read-out: Tissue plasminogen activator (tPA), PLAT (gene 5327); assay: BSK_BE3C_tPA: BioMAP Diversity Plus: BE3C Assay for Tissue plasminogen activator (tPA) Biomarker Activity (AID 2283041); details: primary human bronchial epithelial cells; actives raise or lower the signal;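 further: tPA level quantified by ELISA one day after compound addition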
In short: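 Using human lung primary bronchial epithelial cells, tPA was measured by ELISA 24 h after dosing; data fitted relative to DMSO.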

[18] = BSK_3C_Vis: BioMAP Diversity Plus: 3C Assay for Morphology Visualization (AID 2283025); details: primary human endothelial cells (HUVEC);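 further: fitted both ways so gain or loss versus DMSO counts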
In short: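 Light-microscopy morphology readout, 24 h exposure, human primary umbilical vein endothelium; analysed relative to DMSO with bidirectional fitting.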

[19] = read-out: Transforming growth factor beta 1 (TGFb1), TGFB1 (gene 7040); assay: BSK_BE3C_TGFb1: BioMAP Diversity Plus: BE3C Assay for Transforming growth factor beta 1 (TGFb1) Biomarker Activity (AID 2283036;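 further: TGF-b1 protein level measured by ELISA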); details: primary human bronchial epithelial cells; actives raise or lower the signal
In short: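 TGF-b1 measured via ELISA, 24 h after chemical dosing of human bronchial epithelial cells (BE3C). Overt cytotoxicity assessed in parallel by SRB (0.1%, TCA-fixed, 560 nm); analysis bidirectional relative to DMSO.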

In the case of `CC1(C)CC(N=C=O)CC(C)(CN=C=O)C1` (configuration not stated), the outcome [1] is reported as “inactive”, the outcome [2] is reported as “inactive” and the outcome [3] is reported as “inactive”. The outcome [4] was “inactive”, the outcome [5] was “inactive” and the outcome [6] was “inactive”. For the same compound, the outcome [7] was “inactive”, the outcome [8] was “inactive” and the outcome [9] was “inactive”. The outcome [10] was “inactive”, the outcome [11] was “inactive” and the outcome [12] was “inactive”. The outcome [13] was “inactive”, the outcome [14] was “inactive” and the outcome [15] was “inactive”. The outcome [16] was “inactive” and the outcome [17] was “inactive”.
With `CCCCCCCCCCCCCCCC` the outcome [1] was “inactive”, the outcome [2] was “inactive” and the outcome [18] was “inactive”. For the same compound, the outcome [3] was “inactive”, the outcome [5] was “inactive” and the outcome [6] was “inactive”. For the same compound, the outcome [7] was “inactive”, the outcome [8] was “inactive” and the outcome [9] was “inactive”. The outcome [10] was “inactive”, the outcome [11] was “inactive” and the outcome [12] was “inactive”. The outcome [13] was “inactive”, the outcome [14] was “inactive” and the outcome [15] was “inactive”. For the same compound, the outcome [16] was “inactive” and the outcome [17] was “inactive”.
With `CCCCCCCCCCCCCCCCCC(=O)O` the AC50 [1] was 20 µM (active), the outcome [2] was “inactive” and the outcome [3] was “inactive”. The outcome [5] was “inactive”, the outcome [6] was “inactive” and the outcome [8] was “inactive”. The outcome [9] was “inactive”, the outcome [10] was “inactive” and the outcome [11] was “inactive”. For the same compound, the outcome [12] was “inactive”, the outcome [13] was “inactive” and the outcome [14] was “inactive”. The outcome [16] was “inactive” and the outcome [17] was “inactive”.
For `CC(=O)OCCOCCOCCOC(C)=O`, the outcome [1] was “inactive”, the outcome [2] was “inactive” and the outcome [3] was “inactive”. The outcome [5] was “inactive”, the outcome [6] was “inactive” and the outcome [7] was “inactive”. For the same compound, the outcome [8] was “inactive”, the outcome [9] was “inactive” and the outcome [10] was “inactive”. The outcome [11] was “inactive”, the outcome [12] was “inactive” and the outcome [13] was “inactive”. For the same compound, the outcome [14] was “inactive”, the outcome [16] was “inactive” and the outcome [17] was “inactive”.
For `CC(=O)C(C)=CC1C(C)=CCCC1(C)C` (configuration not stated), the outcome [1] was “inactive”, the outcome [2] was “inactive” and the outcome [3] was “inactive”. For the same compound, the outcome [4] was “inactive”, the outcome [5] was “inactive” and the outcome [6] was “inactive”. The outcome [7] was “inactive”, the outcome [8] was “inactive” and the outcome [9] was “inactive”. For the same compound, the outcome [10] was “inactive”, the outcome [11] was “inactive” and the outcome [12] was “inactive”. For the same compound, the outcome [19] was “inactive”, the outcome [13] was “inactive” and the outcome [14] was “inactive”. For the same compound, the outcome [15] was “inactive”, the outcome [16] was “inactive” and the outcome [17] was “inactive”.
With `Nc1ccc2c(c1)C(=O)c1ccccc1C2=O` the outcome [1] was “inactive”, the outcome [2] was “inactive” and the outcome [18] was “inactive”. The outcome [3] was “inactive”, the outcome [5] was “inactive” and the outcome [6] was “inactive”. The outcome [7] was “inactive”, the outcome [8] was “inactive” and the outcome [9] was “inactive”. The outcome [10] was “inactive”, the outcome [11] was “inactive” and the outcome [12] was “inactive”. For the same compound, the outcome [13] was “inactive”, the outcome [14] was “inactive” and the outcome [16] was “inactive”. For the same compound, the outcome [17] was “inactive”.
With `Nc1ccc(S(=O)(=O)c2ccc(N)cc2)cc1` the outcome [1] was “inactive”, the outcome [2] was “inactive” and the outcome [18] was “inactive”. The outcome [3] was “inactive”, the outcome [4] was “inactive” and the outcome [5] was “inactive”. For the same compound, the outcome [6] was “inactive”, the outcome [7] was “inactive” and the outcome [8] was “inactive”. The outcome [9] was “inactive”, the outcome [10] was “inactive” and the outcome [11] was “inactive”. The outcome [12] was “inactive”, the outcome [13] was “inactive” and the outcome [14] was “inactive”. The outcome [16] was “inactive” and the outcome [17] was “inactive”.
For `CC(=O)Oc1ccccc1C(=O)O`, the outcome [1] was “inactive”, the outcome [2] was “inactive” and the outcome [3] was “inactive”. The outcome [5] was “inactive”, the outcome [6] was “inactive” and the AC50 [7] was 0.412 µM (active). For the same compound, the outcome [8] was “inactive”, the outcome [9] was “inactive” and the outcome [10] was “inactive”. The outcome [11] was “inactive”, the outcome [12] was “inactive” and the outcome [13] was “inactive”. The outcome [14] was “inactive”, the outcome [15] was “inactive” and the outcome [16] was “inactive”. For the same compound, the outcome [17] was “inactive”.
In the case of `CCCCOC(=O)CCCCCCCCC(=O)OCCCC`, the outcome [1] is reported as “inactive”, the outcome [2] is reported as “inactive” and the outcome [3] is reported as “inactive”. The outcome [5] was “inactive”, the outcome [6] was “inactive” and the outcome [7] was “inactive”. The outcome [8] was “inactive”, the outcome [9] was “inactive” and the outcome [10] was “inactive”. The outcome [11] was “inactive”, the outcome [12] was “inactive” and the outcome [19] was “inactive”. For the same compound, the outcome [13] was “inactive”, the outcome [14] was “inactive” and the outcome [15] was “inactive”. The outcome [16] was “inactive” and the outcome [17] was “inactive”.
